The values below come from PubChem BioAssay (NCATS).

Unmarked numbers belong to inactive results. Results filed as inconclusive are left out. Active and inactive are the calls of the source. Calls follow the shape of the dose curve; as a rule, active = well fitted curve in the direction sought with a large enough effect; inconclusive = small, poorly fitted or top-dose-only effect, or another doubt; inactive = no such curve, though single readings can be large; an effect the other way counts as inactive or inconclusive. Bridge positions count the residues as written; N and C are the ends. Square brackets hold non-standard residues; d marks the D form. Side chains are listed from the residue outwards. Peptide text beside a SMILES is read from it. * marks the point of attachment. Phg(4-OMe) = COc1ccc([C@H](N)C(=O)O)cc1; d(aIle) = CC[C@H](C)[C@@H](N)C(=O)O; d(aThr) = C[C@@H](O)[C@@H](N)C(=O)O; NMeF = CN[C@@H](Cc1ccccc1)C(=O)O; Isobutyryl = CC(C)C(=O)*

Experiment [1] can be described thus: OV-KATE Cancer Cell Toxicity qHTS against the NCATS CANVASS Library (AID 1347345). Put shortly: (§1)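 Following a 4 h pre-incubation of 1000 seeded cells, compounds were pinned in an 11-pnt dilution series and left for 72 h; viability then came from CellTiter-Glo.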
A short description of experiment [2]: OV-SAHO Cancer Cell Toxicity qHTS against the NCATS CANVASS Library (AID 1347348). Also: series mostly up to about 38 µM; nearly all actives have a fitted effect of over 55% in size. The method, boiled down:
as §1
In general terms: In qHTS, concentration-response curves come from the screen itself.

Experiment [3] in a line: A2780 Cisplatin Sensitive Ovarian Cancer Cell Toxicity qHTS against the NCATS CANVASS Library (AID 1347353). Also: nearly all actives have a fitted effect of over 60% in size. Also: potency is read from the fitted curve at half-maximal effect. Put shortly: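 Seventy-two-hour exposure of cisplatin-sensitive A2780 ovarian cells to an 11-concentration qHTS series; cytotoxicity is inferred from loss of ATPLite luminescence. Bortezomib titration served as positive control.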
Experiment [4] can be described thus: HEK-293 Cancer Cell Toxicity qHTS against the NCATS CANVASS Library (AID 1347355). Also: series mostly up to about 46 µM; nearly all actives have a fitted effect of over 65% in size. The method, boiled down:
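qHTS cytotoxicity: compounds tested in 11 concentrations on 1000 seeded cells per well over 72 h; bortezomib served as control; signal from CellTiter-Glo luminescence.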

The nature of experiment [5]: HPAF-II 12hr Apoptosis Induction qHTS against the NCATS CANVASS Library (AID 1347358). The method, boiled down: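 Apoptosis in HPAF-II pancreatic cancer cells is scored as caspase 3/7 luminescence following a 12-hour exposure to an 11-point compound series.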
A short description of experiment [6]: HEK293 24hr Apoptosis Induction qHTS against the NCATS CANVASS Library (AID 1347359). The method, boiled down: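 HEK293 cells (500/well, DMEM + 10% FBS) were exposed to compounds in an 11-point series for 24 hours at 37 degrees C, then caspase-3/7 activity was read by Caspase-Glo DEVD luciferase luminescence after 15 min.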
The target of experiment [7] is Luciferin 4-monooxygenase (Photinus pyralis) (UniProt P08659). In words: Firefly luciferase counterscreen qHTS: Assay Interference Panel against the NCATS CANVASS Library (AID 1347363). Also: series mostly up to about 57 µM. Put shortly:
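Purified P. pyralis luciferase was added to compounds (11-point series) preincubated 15 min at room temperature with substrate containing 0.013 mM D-luciferin and 0.013 mM ATP; luminescence was read after 5 min.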
(In general: A counterscreen serves to expose hits that act by an unwanted route or on another target.)

Experiment [8] in a line: KB-8-5-11 Cancer Cell Toxicity qHTS against the NCATS CANVASS Library (AID 1347364). Also: nearly all actives have a fitted effect of over 75% in size. Also: potency is read from the fitted curve at half-maximal effect. Put shortly: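 Natural products were titrated in 11 points onto KB-8-5-11 cells, 500 per well, and cytotoxicity was scored from CellTiter-Glo luminescence after 72 hr culture.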
Experiment [9] in a line: SDT Cancer Cell Toxicity qHTS against the NCATS CANVASS Library (AID 1347365). Also: nearly all actives have a fitted effect of over 60% in size. Also: potency is read from the fitted curve at half-maximal effect. Put shortly: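 Dispense 500 SDT cells per well; pin-transfer compounds; incubate 72 hr at 37C, 5% CO2, 95% RH; add CellTiterGlo and read luminescence.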
Experiment [10] in a line: qHTS for ATAD5 Agonist screened against the NCATS CANVASS Library (AID 1347367).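 Also: luciferase reporter driven by ATAD5 which rises upon DNA damage.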 Put shortly:
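Step one plated reporter cells and let them acclimate 5hr. Step two pinned compounds with MMS as positive and 0.46% DMSO as negative control. After 16hr incubation, fluorescence viability then luminescence were read.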

A short description of experiment [11]: G06 Cancer Cell Toxicity qHTS against the NCATS CANVASS Library (AID 1347368). Also: nearly all actives have a fitted effect of over 60% in size. Also: potency is read from the fitted curve at half-maximal effect. Put shortly:
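Cytotoxicity toward canine glioma G06 cells is scored from cellular ATP via luminescence after 72 hr compound exposure at 500 cells/well.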

Experiment [12] is described as follows: qHTS for Hypoxia signaling pathway (HIF-1) antagonists against the NCATS CANVASS Library (AID 1347374). Also: nearly all actives have a fitted effect of over 60% in size. Also: potency is read from the fitted curve at half-maximal effect. Put shortly: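 HRE-bla ME-180 cells (2,000/well, 0.5% dialyzed FBS) were pre-incubated 5 h, then given an 11-point compound series plus CoCl2 (60 uM solution as added) for 17 h at 37C. CCF4 β-lactamase read (ex 405, em 460/530 nm) after 2 h at RT.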
Experiment [13] is described as follows: Inflammasome Signaling qHTS Counterscreen: IL-1-beta AlphaLISA counterscreen against the NCATS CANVASS Library (AID 1347381).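 Also: cell-free check with purified IL-1β in medium and no THP-1 cells; series mostly up to about 57 µM.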 The method, boiled down:
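To flag interference with the AlphaLISA read-out, a known amount of purified IL-1-beta (4 pg) replaced cell supernatant. Detection used anti-IL-1-beta acceptor beads, biotinylated antibody and streptavidin donor beads at room temperature.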

Experiment [14] can be described thus: qHTS for Activators of p53 Stress Response Pathway screened against the NCATS CANVASS Library (AID 1347388). Also: potency is read from the fitted curve at half-maximal effect. Put shortly:
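p53RE-bla HCT-116 cells (4000/well) were plated 5 h at 37C, exposed to compounds for 16 h at 37C over an 11-point concentration series, then loaded with CCF4 for 2 h at room temperature; 460/530 nm emission ratio read.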

Experiment [15] can be described thus: qHTS for activators of Nrf2/ARE signaling pathway screened against the NCATS CANVASS Library (AID 1347391). Also: nearly all actives have a fitted effect of over 60% in size. Also: potency is read from the fitted curve at half-maximal effect. The method, boiled down: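 Cells carrying an ARE-driven beta-lactamase reporter (HepG2 background) are dosed for 16 h, then stained with CCF4. Cell viability in the same wells is measured by CellTiter-Glo luminescence.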
Experiment [16] in a line: qHTS for activators of dead-cell proteases activity screened against the NCATS CANVASS Library (AID 1347392).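 Also: luminescence from protease leaking out of membrane-damaged cells cleaving impermeant substrate; rising signal means more cytotoxicity.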 The method, boiled down: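 HepG2 cells (2000/well) attached 18 h at 37C, then exposed 5 h to compounds (11-point qHTS). Dead-cell protease activity read as luminescence from cell-impermeant AAF-aminoluciferin substrate after 15 min at room temperature.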
The nature of experiment [17]: qHTS for inhibitors of Wild type Zika virus screened against the NCATS CANVASS Library (AID 1347396).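 Also: ATP luminescence of surviving cells so rescue from viral cell killing; series mostly up to about 46 µM.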 The method, boiled down: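 Vero 766 cells, 1000/well, o/n attach; cpds pin-transferred (11-pt qHTS); WT Zika added; 72 h, 37C, 5% CO2; CellTiter Glo lumi. Uninfected + vehicle = 100% inhibition.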
Experiment [18] in a line: DH5-alpha competent E. coli microbial cell viability qHTS against the NCATS CANVASS Library (AID 1347377). As to conditions: outcome: dose series up to 46.1 µM unless noted. Put shortly:
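Cell viability of competent DH5-alpha E. coli is scored from ATP content by luminescence. Cells sit overnight at 37C with compound across an 11-point concentration series.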

Experiment [19] is described as follows: SW1088 Cancer Cell Toxicity qHTS against the NCATS CANVASS Library (AID 1347350). Also: nearly all actives have a fitted effect of over 75% in size. Put shortly:
as §1

Chain of Luciferin 4-monooxygenase (Photinus pyralis) (P08659 whole entry, looked up): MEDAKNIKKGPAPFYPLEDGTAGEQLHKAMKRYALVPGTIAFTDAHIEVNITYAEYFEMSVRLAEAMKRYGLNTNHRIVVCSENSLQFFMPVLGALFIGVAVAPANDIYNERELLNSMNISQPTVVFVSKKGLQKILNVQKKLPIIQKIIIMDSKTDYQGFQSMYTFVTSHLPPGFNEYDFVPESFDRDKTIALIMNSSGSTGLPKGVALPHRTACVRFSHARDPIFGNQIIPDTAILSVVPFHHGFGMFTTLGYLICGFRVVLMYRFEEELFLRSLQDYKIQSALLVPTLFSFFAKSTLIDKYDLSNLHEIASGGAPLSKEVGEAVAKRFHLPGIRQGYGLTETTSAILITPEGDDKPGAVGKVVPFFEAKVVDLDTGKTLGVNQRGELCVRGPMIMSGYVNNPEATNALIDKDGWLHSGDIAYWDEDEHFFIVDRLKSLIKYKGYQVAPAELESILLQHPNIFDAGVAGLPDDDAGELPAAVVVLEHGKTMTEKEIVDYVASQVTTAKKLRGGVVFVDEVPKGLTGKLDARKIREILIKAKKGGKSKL

Take `C=C1CC[C@@H](Br)C(C)(C)[C@]12CC=C(C)C(=O)C2`: the Potency entry in experiment [1], in experiment [2], in [3], in experiment [4], in experiment [5] and in experiment [6] was “inactive” each time. Further, the Potency result in experiment [7], in [8], in experiment [9], in experiment [10], in experiment [11] and in experiment [12] was “inactive” each time. In addition, the Potency result in experiment [14] and in [16] was “inactive” in each case. In addition, the molecule was classed as inactive in [13] and in [17]. The Potency in experiment [15] was 16.6 µM (active).
As to `O[C@H]1c2ccccc2-c2c3c(cc4c2[C@@H]1NCC4)OCO3`, the Potency result in experiment [1], in experiment [2], in [5], in experiment [6], in experiment [7] and in [10] was “inactive” each time. In addition, the Potency in [3] is 11.8 µM (active); in experiment [9] it was 18.7 µM (active); in experiment [11], 16.6 µM (active); in experiment [12], 18.8 µM (active); in experiment [14] it was 13.2 µM (active); in [15] it was 18.6 µM (active).
On to `COc1cc2c(cc1OC)[C@@H](c1ccc3c(c1)OCO3)C(C)C(C)C2=O` (stereo not given in full), for which the Potency result in [1], in [2], in experiment [5], in experiment [6], in experiment [9] and in [14] was “inactive” in each case. Further, the Potency entry in experiment [16] was “inactive”. In [8], the Potency was 18.7 µM (active). Besides, the call in experiment [18], in experiment [13] and in [17] was inactive.
Consider `C/C=C(/C)c1cc(O)c(C)c2c1Oc1cc(O)cc(C)c1C(=O)O2`, for which the Potency result in [1], in experiment [2], in experiment [3], in experiment [4], in experiment [5] and in [6] was “inactive” each time. For the same molecule, the Potency result in [7], in experiment [9], in experiment [10], in [11] and in experiment [16] was “inactive” each time. Further, the molecule was called inactive in experiment [18] and in experiment [17].
Consider `CC(C)=CCC[C@]12c3cc4c(cc3CC[C@@]1(C)[C@H](C)CC[C@@H]2O)[nH]c1ccccc14`, for which the Potency entry in experiment [1], in experiment [5], in experiment [7], in [9], in [10] and in experiment [11] was “inactive” each time. Moreover, the Potency entry in experiment [14], in [15] and in [16] was “inactive” each time. The molecule was called inactive in experiment [18] and in experiment [17].
With `CC[C@H](C)[C@H]1NC(=O)[C@@H](NC(=O)C(C)C)[C@@H](C)OC(=O)[C@H](COC(=O)CNC(C)=O)NC(=O)[C@@H]([C@@H](C)O)NC(=O)[C@H](Cc2ccccc2)N(C)C(=O)[C@H](c2ccc(OC)cc2)NC1=O` (Isobutyryl-T[d(aIle)][Phg(4-OMe)][NMeF][d(aThr)]S([Gly-Ac]); ester 1-C), the Potency entry in experiment [1], in experiment [2], in [19], in experiment [3], in [4] and in experiment [5] was “inactive” each time. Moreover, the Potency entry in experiment [8], in experiment [9], in experiment [10], in experiment [11], in [12] and in experiment [14] was “inactive” throughout. Further, the Potency result in [16] was “inactive”. The molecule was called inactive in experiment [18], in experiment [13] and in experiment [17].
